Data: the supplement of paper PMC10849652
The full data set covers some 8,800 targets. This sample favours those with a hit. About 0.5% of all pairs of compound and target were hits. Unmarked numbers belong to inactive results.

Assays:
Test in all cases: log2 fold change, soluble protein after heating vs DMSO (PISA); higher = thermal stabilisation; K562 lysate, 10 uM; active = over 0.2 and 3.5 SD of the protein, either way, in both replicates (recomputed)
[1] = compound: C=CC(=O)N1CCC[C@@H](n2nc(-c3ccc(Oc4ccccc4)cc3)c3c(N)ncnc32)C1 [ibrutinib]
Summary of the method: (§1)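 Pellets of K562 cells were dounce-homogenised in PBS pH 7.4 with 1 mM MgCl2, and the crude extract was held at 1 mg/mL protein for a 30 min treatment with 10 μM compound. Aliquots were heated for 3 min over 48°C-58°C and pooled before NP-40 was added to 0.5% at 4°C. The supernatant from 21,000xg for 90 min was quantified by TMTpro 16plex LC-MS/MS with channel sums equalised. Values are reported from duplicates as log-two fold change in thermal stability relative to solvent controls.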

[2] = compound: CC(=O)c1cnc2ccc(-c3cc(Cl)c(O)c(Cl)c3)nc2c1N[C@H]1CC[C@H](CN(C)C)CC1
Summary of the method: as §1

[3] = compound: CC(C)(C)Cn1c(N)nc2ccc(-c3[nH]c(C(C)(C)C)nc3-c3ccc(F)cc3)nc21 [ralimetinib]
Summary of the method: as §1

[4] = compound: CC(C)(O)CC(=O)NCCn1ccc2ncnc(Nc3ccc(Oc4cccc(C(F)(F)F)c4)c(Cl)c3)c21
Summary of the method: as §1

[5] = compound: CC(C)C1=C2N=C(C=C(N2N=C1)NCC3=CC=CC=C3)NCCCCCCN
Summary of the method: as §1

[6] = compound: CC1=C(C(CC(=O)N1)C2=CC=C(C=C2)C(F)(F)F)C(=O)NC3=C(C=C4C(=C3)C=NN4)F
Summary of the method: as §1

[7] = compound: CC1=C(C2=C(C=C1)C(=O)C3=CC=CC=C3N2CCCN)C
Summary of the method: as §1

[8] = compound: CC1=C(C=C(C=C1)NC(=O)C2=CC(=CC=C2)C(C)(C)C#N)NC3=CC4=C(C=C3)N=CN(C4=O)C
Summary of the method: as §1

[9] = compound: CC1=C(C=C(C=C1)NC(=O)C2=CC(=CC=C2)N(C)C)NC(=O)C3=CC=C(C=C3)O
Summary of the method: as §1

[10] = compound: CC1=CC=C(C=C1)SC2=C3C=C(SC3=CN=C2)C(=O)N
Summary of the method: as §1

[11] = compound: CCCS(=O)(=O)Nc1ccc(F)c(C(=O)c2c[nH]c3ncc(-c4ccc(Cl)cc4)cc23)c1F [vemurafenib]
Summary of the method: as §1

[12] = compound: CCCS(=O)(=O)Nc1ccc(F)c(C(=O)c2c[nH]c3ncc(Cl)cc23)c1F
Summary of the method: as §1

[13] = compound: CCN(CCCOc1ccc2c(Nc3cc(CC(=O)Nc4cccc(F)c4)[nH]n3)ncnc2c1)CCOP(=O)(O)O [barasertib]
Summary of the method: as §1

[14] = compound: CC[C@@H]1C(=O)N(C)c2cnc(Nc3ccc(C(=O)NC4CCN(C)CC4)cc3OC)nc2N1C1CCCC1
Summary of the method: as §1

[15] = compound: CC[C@@H]1C(=O)N(C)c2cnc(Nc3ccc(C(=O)N[C@H]4CC[C@H](N5CCN(CC6CC6)CC5)CC4)cc3OC)nc2N1C(C)C [volasertib]
Summary of the method: as §1

[16] = compound: CCn1c(C(=O)N(C2CC2)C2CC2)cc2c3c(ncn3C)c(Nc3cc(C)n(C)n3)nc21
Summary of the method: as §1

[17] = compound: CCn1cc(-c2ccnc3[nH]c(-c4cccc(CN(C)C)c4)cc23)c(-c2ccc(NC(=O)N(C)C)cc2)n1
Summary of the method: as §1

[18] = compound: CN1CCC(CNc2ccc3ncc(-c4cccc(OC(F)(F)F)c4)n3n2)CC1
Summary of the method: as §1

[19] = compound: CN1CCN(CCOc2cc(OC3CCOCC3)c3c(Nc4c(Cl)ccc5c4OCO5)ncnc3c2)CC1 [saracatinib]
Summary of the method: as §1

[20] = compound: CN1CCN(c2nc(C3=C(c4c[nH]c5ccccc45)C(=O)NC3=O)c3ccccc3n2)CC1 [sotrastaurin]
Summary of the method: as §1

Chain of UniProt A8CG34 (A8CG34 whole entry, looked up): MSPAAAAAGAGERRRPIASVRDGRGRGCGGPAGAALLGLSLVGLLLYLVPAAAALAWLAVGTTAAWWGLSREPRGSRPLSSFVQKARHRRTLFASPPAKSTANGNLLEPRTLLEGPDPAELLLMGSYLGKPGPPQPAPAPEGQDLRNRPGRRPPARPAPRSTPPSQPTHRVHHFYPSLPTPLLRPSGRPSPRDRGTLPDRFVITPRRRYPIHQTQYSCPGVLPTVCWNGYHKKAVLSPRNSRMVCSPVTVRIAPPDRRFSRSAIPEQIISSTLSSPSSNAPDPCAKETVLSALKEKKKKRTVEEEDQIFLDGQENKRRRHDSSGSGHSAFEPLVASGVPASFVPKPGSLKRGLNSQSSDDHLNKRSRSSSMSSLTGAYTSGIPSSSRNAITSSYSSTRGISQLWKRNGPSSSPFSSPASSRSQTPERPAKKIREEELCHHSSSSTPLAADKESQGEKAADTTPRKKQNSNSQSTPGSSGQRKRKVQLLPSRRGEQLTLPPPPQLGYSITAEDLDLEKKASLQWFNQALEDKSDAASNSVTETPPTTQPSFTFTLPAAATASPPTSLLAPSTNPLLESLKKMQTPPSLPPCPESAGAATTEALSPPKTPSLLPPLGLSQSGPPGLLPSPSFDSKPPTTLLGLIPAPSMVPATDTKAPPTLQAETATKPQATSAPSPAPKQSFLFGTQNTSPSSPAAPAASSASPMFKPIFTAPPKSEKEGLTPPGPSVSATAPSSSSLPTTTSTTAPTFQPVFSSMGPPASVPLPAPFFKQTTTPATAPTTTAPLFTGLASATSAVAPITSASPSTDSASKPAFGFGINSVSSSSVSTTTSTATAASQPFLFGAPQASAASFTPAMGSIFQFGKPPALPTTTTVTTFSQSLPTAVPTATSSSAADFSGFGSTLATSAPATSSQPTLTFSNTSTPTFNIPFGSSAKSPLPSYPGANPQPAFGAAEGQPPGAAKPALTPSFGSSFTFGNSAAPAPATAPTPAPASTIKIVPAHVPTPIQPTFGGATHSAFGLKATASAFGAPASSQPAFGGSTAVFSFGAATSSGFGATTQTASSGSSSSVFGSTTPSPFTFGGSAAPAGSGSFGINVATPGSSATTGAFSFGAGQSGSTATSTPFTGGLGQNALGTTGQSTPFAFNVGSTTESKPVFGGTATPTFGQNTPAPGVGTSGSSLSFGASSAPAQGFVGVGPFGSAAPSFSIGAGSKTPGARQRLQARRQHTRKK
Chain of UniProt P11309 (P11309 whole entry, looked up): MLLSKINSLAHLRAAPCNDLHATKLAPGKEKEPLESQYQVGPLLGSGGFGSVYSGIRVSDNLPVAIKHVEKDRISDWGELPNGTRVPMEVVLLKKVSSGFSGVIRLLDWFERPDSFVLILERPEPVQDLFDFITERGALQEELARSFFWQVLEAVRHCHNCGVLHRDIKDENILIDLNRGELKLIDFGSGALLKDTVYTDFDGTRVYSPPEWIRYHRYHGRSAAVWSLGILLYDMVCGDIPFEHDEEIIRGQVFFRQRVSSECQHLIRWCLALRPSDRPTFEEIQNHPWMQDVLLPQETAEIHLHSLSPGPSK
Chain of UniProt Q13362 (Q13362 whole entry, looked up): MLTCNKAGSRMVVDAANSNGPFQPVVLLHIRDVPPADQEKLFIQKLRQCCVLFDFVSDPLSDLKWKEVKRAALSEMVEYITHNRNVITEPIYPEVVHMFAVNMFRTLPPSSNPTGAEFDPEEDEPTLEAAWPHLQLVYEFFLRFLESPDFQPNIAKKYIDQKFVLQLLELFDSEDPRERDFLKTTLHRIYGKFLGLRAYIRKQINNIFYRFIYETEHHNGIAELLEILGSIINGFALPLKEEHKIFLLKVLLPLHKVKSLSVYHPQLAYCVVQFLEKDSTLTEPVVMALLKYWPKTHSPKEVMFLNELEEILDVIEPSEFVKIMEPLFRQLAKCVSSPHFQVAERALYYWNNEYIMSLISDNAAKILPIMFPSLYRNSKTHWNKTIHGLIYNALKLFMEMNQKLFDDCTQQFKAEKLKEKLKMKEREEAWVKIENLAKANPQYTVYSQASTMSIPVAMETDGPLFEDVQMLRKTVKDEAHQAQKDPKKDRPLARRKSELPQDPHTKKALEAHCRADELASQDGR
Chain of UniProt Q9Y4D7 (Q9Y4D7 whole entry, looked up): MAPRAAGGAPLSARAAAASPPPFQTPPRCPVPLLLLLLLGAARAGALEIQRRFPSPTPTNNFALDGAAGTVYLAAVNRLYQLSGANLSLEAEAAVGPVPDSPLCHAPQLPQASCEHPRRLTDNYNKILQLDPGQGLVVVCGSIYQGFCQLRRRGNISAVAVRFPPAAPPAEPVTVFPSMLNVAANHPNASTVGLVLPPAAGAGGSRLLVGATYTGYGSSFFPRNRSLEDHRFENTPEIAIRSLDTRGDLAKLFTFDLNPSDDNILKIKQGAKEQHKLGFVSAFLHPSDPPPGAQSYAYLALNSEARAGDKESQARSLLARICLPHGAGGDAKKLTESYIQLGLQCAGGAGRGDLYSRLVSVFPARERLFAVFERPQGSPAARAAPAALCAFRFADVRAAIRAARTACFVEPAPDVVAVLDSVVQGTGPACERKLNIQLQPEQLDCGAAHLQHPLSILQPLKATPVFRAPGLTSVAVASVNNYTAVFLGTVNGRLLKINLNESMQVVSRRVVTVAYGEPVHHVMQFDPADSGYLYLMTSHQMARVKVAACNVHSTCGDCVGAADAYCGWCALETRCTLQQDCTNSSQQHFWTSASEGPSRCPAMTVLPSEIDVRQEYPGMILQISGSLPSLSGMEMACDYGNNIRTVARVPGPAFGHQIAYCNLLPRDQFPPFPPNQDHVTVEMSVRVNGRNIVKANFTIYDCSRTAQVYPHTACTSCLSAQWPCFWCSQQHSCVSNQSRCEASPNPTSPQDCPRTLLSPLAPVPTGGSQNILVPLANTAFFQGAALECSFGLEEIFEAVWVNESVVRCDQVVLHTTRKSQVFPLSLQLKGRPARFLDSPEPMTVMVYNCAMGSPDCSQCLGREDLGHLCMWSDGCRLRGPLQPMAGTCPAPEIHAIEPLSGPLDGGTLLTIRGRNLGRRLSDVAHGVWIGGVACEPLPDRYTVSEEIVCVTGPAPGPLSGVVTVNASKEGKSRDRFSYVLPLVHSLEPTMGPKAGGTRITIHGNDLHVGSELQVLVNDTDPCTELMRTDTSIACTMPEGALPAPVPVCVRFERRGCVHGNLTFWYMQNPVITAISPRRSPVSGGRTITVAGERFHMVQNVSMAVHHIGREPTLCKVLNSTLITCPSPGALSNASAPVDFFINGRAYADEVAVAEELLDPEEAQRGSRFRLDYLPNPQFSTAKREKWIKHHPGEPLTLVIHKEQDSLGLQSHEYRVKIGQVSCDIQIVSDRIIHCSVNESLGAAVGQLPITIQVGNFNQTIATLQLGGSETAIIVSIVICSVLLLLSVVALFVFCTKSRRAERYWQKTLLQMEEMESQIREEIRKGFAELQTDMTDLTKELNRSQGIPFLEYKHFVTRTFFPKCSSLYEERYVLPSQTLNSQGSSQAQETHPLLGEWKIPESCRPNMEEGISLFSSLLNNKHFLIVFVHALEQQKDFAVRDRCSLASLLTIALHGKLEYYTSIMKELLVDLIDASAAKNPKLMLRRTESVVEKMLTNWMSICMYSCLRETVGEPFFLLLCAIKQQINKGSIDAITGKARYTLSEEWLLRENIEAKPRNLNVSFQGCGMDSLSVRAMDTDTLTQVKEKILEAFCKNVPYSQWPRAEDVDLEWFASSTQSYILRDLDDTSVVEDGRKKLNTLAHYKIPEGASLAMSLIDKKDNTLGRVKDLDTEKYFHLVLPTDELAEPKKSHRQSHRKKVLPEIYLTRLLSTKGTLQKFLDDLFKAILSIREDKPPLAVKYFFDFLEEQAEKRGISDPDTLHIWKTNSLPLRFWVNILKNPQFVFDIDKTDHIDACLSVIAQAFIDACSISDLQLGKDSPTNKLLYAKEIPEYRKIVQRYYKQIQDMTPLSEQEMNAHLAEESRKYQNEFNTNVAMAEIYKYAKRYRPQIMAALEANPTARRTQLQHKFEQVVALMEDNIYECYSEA
Chain of UniProt Q96LW4 (Q96LW4 whole entry, looked up): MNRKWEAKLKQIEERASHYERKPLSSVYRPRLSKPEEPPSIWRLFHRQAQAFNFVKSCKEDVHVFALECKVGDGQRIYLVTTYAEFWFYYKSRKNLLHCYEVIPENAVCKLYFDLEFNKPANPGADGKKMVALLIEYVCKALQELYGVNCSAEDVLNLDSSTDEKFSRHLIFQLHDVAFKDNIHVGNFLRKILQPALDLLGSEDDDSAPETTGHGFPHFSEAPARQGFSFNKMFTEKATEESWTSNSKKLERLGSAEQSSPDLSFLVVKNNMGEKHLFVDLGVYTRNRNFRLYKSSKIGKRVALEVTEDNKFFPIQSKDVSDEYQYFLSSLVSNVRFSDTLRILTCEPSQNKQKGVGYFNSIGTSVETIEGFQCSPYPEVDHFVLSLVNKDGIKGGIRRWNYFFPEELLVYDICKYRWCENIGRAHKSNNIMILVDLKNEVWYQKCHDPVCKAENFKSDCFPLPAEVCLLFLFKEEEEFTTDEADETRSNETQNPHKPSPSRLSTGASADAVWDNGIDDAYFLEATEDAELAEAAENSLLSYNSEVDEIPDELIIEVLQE
Chain of UniProt O75569 (O75569 whole entry, looked up): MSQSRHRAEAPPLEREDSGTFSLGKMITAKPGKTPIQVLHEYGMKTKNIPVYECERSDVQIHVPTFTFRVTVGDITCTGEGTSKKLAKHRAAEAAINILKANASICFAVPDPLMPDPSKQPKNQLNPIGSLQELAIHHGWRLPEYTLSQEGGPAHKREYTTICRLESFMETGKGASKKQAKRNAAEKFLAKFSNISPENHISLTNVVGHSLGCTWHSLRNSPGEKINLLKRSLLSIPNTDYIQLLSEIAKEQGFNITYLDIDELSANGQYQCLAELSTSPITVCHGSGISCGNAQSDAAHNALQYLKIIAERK
Chain of UniProt Q6EEV4 (Q6EEV4 whole entry, looked up): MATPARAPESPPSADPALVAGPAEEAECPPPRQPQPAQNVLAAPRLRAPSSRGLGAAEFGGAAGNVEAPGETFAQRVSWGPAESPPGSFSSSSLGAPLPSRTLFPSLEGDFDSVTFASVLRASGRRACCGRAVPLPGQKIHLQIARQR

| Target | log2 fold change [1] | log2 fold change [2] | log2 fold change [3] | log2 fold change [4] | log2 fold change [5] | log2 fold change [6] | log2 fold change [7] | log2 fold change [8] | log2 fold change [9] | log2 fold change [10] | log2 fold change [11] | log2 fold change [12] | log2 fold change [13] | log2 fold change [14] | log2 fold change [15] | log2 fold change [16] | log2 fold change [17] | log2 fold change [18] | log2 fold change [19] | log2 fold change [20] |
| --- | --- | --- | --- | --- | --- | --- | --- | --- | --- | --- | --- | --- | --- | --- | --- | --- | --- | --- | --- | --- |
| PWP2 (UniProt Q15269) | 0.003 | -0.021 | 0.048 | 0.027 | 0.009 | 0.037 | -0.014 | -0.035 | 0.018 | 0.015 | 0.033 | 0.045 | 0.044 | 0.006 | -0.013 | 0.018 | 0.015 | -0.038 | 0.015 | 0.052 |
| PHLDB1 (UniProt Q86UU1) | 0.05 | 0.049 | -0.094 | 0.096 | -0.021 | 0.004 | -0.009 | 0.114 | -0.001 | 0.156 | -0.071 | 0.162 | 0.01 | 0.033 | -0.044 | 0.001 | 0.095 | -0.014 | 0.005 | -0.049 |
| PFKFB4 (UniProt Q16877) | 0.022 | -0.005 | 0.1 | -0.032 | -0.004 | – | -0.008 | -0.003 | 0.093 | 0.011 | 0.021 | 0.005 | 0.087 | 0.015 | -0.068 | -0.011 | 0.014 | 0.007 | 0.077 | 0.043 |
| PRKD3 (UniProt O94806) | -0.112 | 0.054 | -0.164 | -0.052 | 0.03 | 0.039 | – | -0.068 | -0.022 | -0.077 | -0.148 | -0.057 | 0.161 | -0.25 | -0.06 | -0.143 | -0.876 (active) | 0.219 | – | 0.086 |
| PRKRA (UniProt O75569) | -0.043 | -0.01 | 0.035 | 0.011 | 0.013 | 0.045 | -0.038 | 0.002 | 0.056 | 0.019 | -0.012 | 0.031 | -0.042 | -0.082 | -0.052 | 0.041 | 0 | -0.016 | 0.03 | 0.009 |
| PHGDH, A0A286YFE1 | 0.032 | 0.084 | – | – | – | – | -0.458 | – | – | 0.107 | – | 0.158 | 0.364 | – | 0.083 | – | – | – | -0.318 | – |
| PPP2R5C isoform 2 (UniProt Q13362) | -0.145 | – | -0.016 | -0.02 | 0.02 | -0.012 | 0 | -0.155 | 0.08 | – | 0.014 | – | -0.267 | – | – | -0.081 | -0.023 | -0.033 | 0.014 | 0.134 |
| POLR2M (UniProt Q6EEV4) | 0.005 | -0.07 | – | – | -0.109 | – | 0.007 | 0.157 | – | 0.078 | 0.117 | -0.043 | 0.176 | 0.032 | -0.074 | – | 0.154 | -0.077 | 0.016 | -0.072 |
| PMS1 (UniProt P54277) | 0 | – | -0.015 | -0.021 | 0.025 | -0.052 | 0.022 | -0.02 | 0.009 | – | 0.037 | – | 0.193 | 0.019 | – | -0.028 | -0.01 | -0.051 | 0.016 | -0.002 |
| NA (UniProt Q4G0T1) | – | – | 0.016 | -0.096 | -0.119 | – | -0.061 | -0.158 | -0.151 | – | – | – | – | – | – | 0.032 | 0.022 | 0.026 | -0.033 | 0.129 |
| PRG4 (UniProt Q92954) | 0.267 | -0.002 | 0.037 | -0.109 | – | -0.091 | -0.029 | -0.027 | 0.035 | 0.034 | – | -0.038 | 0.332 | – | 0.054 | -0.03 | -0.179 | 0.229 | 0.009 | -0.02 |
| PCBP2 (UniProt F8VRH0) | – | -0.014 | 0.087 | -0.033 | 0.051 | 0.129 | – | 0.017 | 0.012 | 0.027 | – | -0.035 | – | – | -0.058 | -0.138 | -0.033 | -0.047 | – | -0.066 |
| PECR (UniProt Q9BY49) | – | – | – | – | – | – | – | – | – | – | – | – | – | 0.023 | – | – | – | – | – | – |
| PRIMPOL (UniProt Q96LW4) | 0.062 | – | 0.055 | -0.027 | 0.048 | -0.055 | -0.034 | 0.078 | 0.049 | – | -0.02 | – | -0.083 | -0.095 | – | 0.011 | – | – | 0.014 | 0.089 |
| PLXND1 (UniProt Q9Y4D7) | 0.138 | – | -0.081 | -0.07 | 0.046 | -0.023 | 0.112 | -0.033 | 0.218 | – | – | – | 0.045 | – | – | -0.214 | – | – | 0.018 | 0.012 |
| PHKG1 isoform 2 (UniProt Q16816) | – | 0.595 | 0.02 | -0.016 | -0.003 | -0.117 | -0.196 | 0.017 | -0.02 | -0.086 | -0.197 | -0.037 | – | -0.062 | 0.033 | 0.054 | -0.867 (active) | 0.64 | 0.177 | -0.269 |
| PICALM (UniProt H0YCY1) | – | – | – | – | -0.155 | – | – | – | – | – | – | – | – | – | – | – | – | – | – | – |
| POM121C (UniProt A8CG34) | -0.167 | 0.008 | -0.127 | 0.016 | 0.028 | – | – | – | -0.028 | 0.034 | – | -0.037 | 0.201 | – | -0.101 | 0.045 | 0.146 | 0.158 | – | – |
| PTMA isoform 2 (UniProt P06454) | -0.053 | – | – | – | – | – | – | – | – | – | – | – | -0.09 | – | – | – | – | – | – | – |
| PIM1 isoform 2 (UniProt P11309) | -0.138 | – | 0.042 | 0.122 | -0.038 | -0.014 | 0.054 | 0.01 | 0.054 | – | -0.061 | – | 0.139 | 0.002 | – | 0.073 | -0.068 | 1.46 (active) | 0 | 0.593 (active) |
